# Results taken from article PMC7862700, “An all-to-all approach to the identification of sequence-specific readers for epigenetic DNA modifications on cytosine”.
# Legend:
# Experiment in all cases: DAPPL (digital affinity profiling via proximity ligation, sequencing); 10 mM Tris-HCl pH 7.5, 50 mM NaCl, 1 mM DTT, 4% glycerol, room temperature, 30 min; GST-TFs on glutathione beads, 16-mer random dsDNA library, 0.1% formaldehyde crosslink after washing; high values mean tight binding
# FEV = molecular target: T1, FEV (Homo sapiens, UniProt Q99581 1-238); conditions: protein: recombinant; tags: N-terminal GST; dsDNA, one strand shown
# T1 sequence: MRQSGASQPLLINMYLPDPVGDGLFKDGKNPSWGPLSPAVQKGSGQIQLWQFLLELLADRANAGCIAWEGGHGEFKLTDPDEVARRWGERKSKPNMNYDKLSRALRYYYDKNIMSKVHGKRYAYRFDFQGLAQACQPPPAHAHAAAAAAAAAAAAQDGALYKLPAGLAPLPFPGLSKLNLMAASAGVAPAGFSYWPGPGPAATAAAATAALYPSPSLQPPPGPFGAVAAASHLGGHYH
# In short: (§1)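 Human transcription factors fused to GST were expressed in yeast, captured on glutathione beads, given DNA barcodes and pooled with a GST-only negative control. Pools were incubated with 200 nmole of a 16-mer random double-stranded DNA library in Tris/NaCl/DTT/glycerol buffer at room temperature for 30 min. They were then washed, crosslinked with 0.1% formaldehyde, proximity-ligated (BsaI/T4 ligase, 1 h, 37 °C), PCR-amplified and sequenced on an Illumina NextSeq500. Binding signal is each 6-mer's read frequency for a factor divided by its frequency for the GST control.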
# ETV5 = ETV5 (Homo sapiens, UniProt P41161 1-510); conditions: protein: recombinant; tags: N-terminal GST; dsDNA, one strand shown
# In short: as §1
# HSF1 = HSF1 (Homo sapiens, UniProt Q00613 1-529); conditions: protein: recombinant; tags: N-terminal GST; chain copies: 3; dsDNA, one strand shown
# In short: as §1
# SPIC = molecular target: T2, SPIC (Homo sapiens, UniProt Q8N5J4 1-248); conditions: protein: recombinant; tags: N-terminal GST; dsDNA, one strand shown
# T2 sequence: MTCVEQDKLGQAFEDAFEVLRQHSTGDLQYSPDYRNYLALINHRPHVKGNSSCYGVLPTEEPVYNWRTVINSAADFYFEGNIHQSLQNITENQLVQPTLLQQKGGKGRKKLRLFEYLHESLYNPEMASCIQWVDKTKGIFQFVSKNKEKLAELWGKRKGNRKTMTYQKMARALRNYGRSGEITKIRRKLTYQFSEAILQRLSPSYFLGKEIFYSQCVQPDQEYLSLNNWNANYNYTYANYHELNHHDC
# In short: as §1
# ELF4 = ELF4 (Homo sapiens, UniProt Q99607 1-663); conditions: protein: recombinant; tags: N-terminal GST; dsDNA, one strand shown
# In short: as §1
# ELK4 = molecular target: T3, ELK4 (Homo sapiens, UniProt P28324-2 1-405); conditions: protein: recombinant; tags: N-terminal GST; dsDNA, one strand shown
# T3 sequence: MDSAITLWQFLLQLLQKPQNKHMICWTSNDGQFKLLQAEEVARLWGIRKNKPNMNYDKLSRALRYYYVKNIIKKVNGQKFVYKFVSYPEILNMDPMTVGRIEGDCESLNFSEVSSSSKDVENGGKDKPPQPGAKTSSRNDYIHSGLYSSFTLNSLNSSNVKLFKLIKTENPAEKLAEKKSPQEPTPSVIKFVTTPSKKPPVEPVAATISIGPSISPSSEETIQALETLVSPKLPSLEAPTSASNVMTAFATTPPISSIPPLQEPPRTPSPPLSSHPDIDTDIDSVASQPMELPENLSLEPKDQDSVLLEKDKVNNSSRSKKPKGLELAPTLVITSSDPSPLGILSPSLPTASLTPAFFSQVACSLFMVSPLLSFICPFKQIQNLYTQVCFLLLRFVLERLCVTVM
# In short: as §1
# ETV2 = molecular target: T4, ETV2 (Homo sapiens, UniProt O00321 1-342); conditions: protein: recombinant; tags: N-terminal GST; dsDNA, one strand shown
# T4 sequence: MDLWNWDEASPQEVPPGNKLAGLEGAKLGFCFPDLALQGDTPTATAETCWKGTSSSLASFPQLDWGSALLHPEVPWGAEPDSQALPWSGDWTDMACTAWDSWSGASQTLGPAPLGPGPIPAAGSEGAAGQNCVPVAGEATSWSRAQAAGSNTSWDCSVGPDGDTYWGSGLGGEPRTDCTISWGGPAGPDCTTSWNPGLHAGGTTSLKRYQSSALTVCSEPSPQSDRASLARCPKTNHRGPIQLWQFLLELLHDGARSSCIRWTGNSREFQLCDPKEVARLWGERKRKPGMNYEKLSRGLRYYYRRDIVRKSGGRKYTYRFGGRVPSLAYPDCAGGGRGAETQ
# In short: as §1
# ELF3 = molecular target: T5, ELF3 (Homo sapiens, UniProt P78545 1-371); conditions: protein: recombinant; tags: N-terminal GST; dsDNA, one strand shown
# T5 sequence: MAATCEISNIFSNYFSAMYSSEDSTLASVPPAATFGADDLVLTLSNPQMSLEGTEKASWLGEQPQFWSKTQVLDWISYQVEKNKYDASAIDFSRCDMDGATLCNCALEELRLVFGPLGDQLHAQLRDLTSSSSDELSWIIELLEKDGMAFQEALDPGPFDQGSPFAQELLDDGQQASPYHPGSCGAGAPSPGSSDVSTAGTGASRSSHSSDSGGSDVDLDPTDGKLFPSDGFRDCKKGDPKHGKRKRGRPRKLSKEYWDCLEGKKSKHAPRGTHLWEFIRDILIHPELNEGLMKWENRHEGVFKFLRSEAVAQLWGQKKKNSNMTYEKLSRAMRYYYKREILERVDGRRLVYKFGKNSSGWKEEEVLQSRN
# In short: as §1
# CRX = CRX (Homo sapiens, UniProt O43186 1-299); conditions: protein: recombinant; tags: N-terminal GST; dsDNA, one strand shown
# In short: as §1
# ETV1 = ETV1 (Homo sapiens, UniProt P50549 1-477); conditions: protein: recombinant; tags: N-terminal GST; dsDNA, one strand shown
# In short: as §1
# ERF = molecular target: T6, ERF (Homo sapiens, UniProt P50548 1-548); conditions: protein: recombinant; tags: N-terminal GST; dsDNA, one strand shown
# T6 sequence: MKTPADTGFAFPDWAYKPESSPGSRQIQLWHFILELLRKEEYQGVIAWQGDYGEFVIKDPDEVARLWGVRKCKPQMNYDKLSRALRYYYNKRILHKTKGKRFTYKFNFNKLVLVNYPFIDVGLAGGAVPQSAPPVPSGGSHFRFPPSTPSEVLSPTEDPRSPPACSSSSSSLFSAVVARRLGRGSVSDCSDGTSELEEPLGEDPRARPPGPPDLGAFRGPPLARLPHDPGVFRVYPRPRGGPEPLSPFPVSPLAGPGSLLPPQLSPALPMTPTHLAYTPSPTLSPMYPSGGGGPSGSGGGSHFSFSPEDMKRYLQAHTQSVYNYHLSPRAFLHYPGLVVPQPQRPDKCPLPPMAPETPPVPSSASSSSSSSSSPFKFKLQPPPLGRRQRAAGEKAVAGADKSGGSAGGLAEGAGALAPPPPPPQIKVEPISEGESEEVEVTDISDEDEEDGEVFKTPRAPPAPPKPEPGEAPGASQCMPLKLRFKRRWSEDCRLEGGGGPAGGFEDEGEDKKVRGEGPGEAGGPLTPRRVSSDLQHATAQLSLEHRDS
# In short: as §1
# ETV3L = molecular target: T7, ETV3L (Homo sapiens, UniProt Q6ZN32 1-361); conditions: protein: recombinant; tags: N-terminal GST; dsDNA, one strand shown
# T7 sequence: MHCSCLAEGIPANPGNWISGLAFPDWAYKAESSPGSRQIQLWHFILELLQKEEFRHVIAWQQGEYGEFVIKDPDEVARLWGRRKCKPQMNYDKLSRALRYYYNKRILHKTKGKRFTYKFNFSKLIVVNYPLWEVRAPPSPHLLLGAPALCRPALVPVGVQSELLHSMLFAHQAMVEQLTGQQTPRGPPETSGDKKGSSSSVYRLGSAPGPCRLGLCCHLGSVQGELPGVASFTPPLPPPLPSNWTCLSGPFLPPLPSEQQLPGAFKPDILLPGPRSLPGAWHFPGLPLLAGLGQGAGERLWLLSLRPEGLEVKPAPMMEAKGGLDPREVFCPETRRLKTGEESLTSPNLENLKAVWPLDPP
# In short: as §1
# ETS2 = molecular target: T8, ETS2 (Homo sapiens, UniProt P15036 1-469); conditions: protein: recombinant; tags: N-terminal GST; dsDNA, one strand shown
# T8 sequence: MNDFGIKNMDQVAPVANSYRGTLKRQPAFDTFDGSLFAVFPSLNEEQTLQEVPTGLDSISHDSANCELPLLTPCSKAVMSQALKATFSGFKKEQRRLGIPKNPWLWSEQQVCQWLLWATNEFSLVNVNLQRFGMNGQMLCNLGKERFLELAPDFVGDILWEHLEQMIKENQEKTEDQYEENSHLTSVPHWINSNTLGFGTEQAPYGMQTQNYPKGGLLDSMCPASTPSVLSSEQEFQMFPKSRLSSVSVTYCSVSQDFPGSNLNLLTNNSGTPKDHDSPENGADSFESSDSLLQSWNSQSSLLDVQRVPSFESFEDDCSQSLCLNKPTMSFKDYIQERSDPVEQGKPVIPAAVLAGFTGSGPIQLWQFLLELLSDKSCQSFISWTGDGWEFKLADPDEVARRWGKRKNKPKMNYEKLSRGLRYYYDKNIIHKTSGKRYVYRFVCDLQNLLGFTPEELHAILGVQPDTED
# In short: as §1
# SPDEF = molecular target: T9, SPDEF (Homo sapiens, UniProt O95238 1-335); conditions: protein: recombinant; tags: N-terminal GST; dsDNA, one strand shown
# T9 sequence: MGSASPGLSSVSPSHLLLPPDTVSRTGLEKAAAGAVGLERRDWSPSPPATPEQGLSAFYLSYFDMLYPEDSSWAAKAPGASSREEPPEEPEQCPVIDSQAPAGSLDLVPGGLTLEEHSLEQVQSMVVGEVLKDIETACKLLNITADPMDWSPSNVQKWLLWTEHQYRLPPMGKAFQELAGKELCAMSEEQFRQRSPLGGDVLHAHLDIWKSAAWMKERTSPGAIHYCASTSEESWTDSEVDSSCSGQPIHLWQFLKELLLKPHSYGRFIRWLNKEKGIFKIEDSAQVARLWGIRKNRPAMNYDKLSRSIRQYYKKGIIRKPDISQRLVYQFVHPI
# In short: as §1
# ETV7 = molecular target: T10, ETV7 (Homo sapiens, UniProt Q9Y603 1-341); conditions: protein: recombinant; tags: N-terminal GST; dsDNA, one strand shown
# T10 sequence: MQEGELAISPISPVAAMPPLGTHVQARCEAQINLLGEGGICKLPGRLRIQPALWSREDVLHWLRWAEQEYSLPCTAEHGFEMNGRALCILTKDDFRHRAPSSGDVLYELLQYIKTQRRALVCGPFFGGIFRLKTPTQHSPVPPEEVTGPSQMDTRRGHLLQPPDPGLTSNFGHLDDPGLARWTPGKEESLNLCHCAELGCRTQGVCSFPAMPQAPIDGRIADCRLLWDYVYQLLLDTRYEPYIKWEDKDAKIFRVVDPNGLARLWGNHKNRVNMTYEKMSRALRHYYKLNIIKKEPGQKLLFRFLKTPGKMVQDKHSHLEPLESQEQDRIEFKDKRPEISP
# In short: as §1
# ELF5 = molecular target: T11, ELF5 (Homo sapiens, UniProt Q9UKW6-2 1-255); conditions: protein: recombinant; tags: N-terminal GST; dsDNA, one strand shown
# T11 sequence: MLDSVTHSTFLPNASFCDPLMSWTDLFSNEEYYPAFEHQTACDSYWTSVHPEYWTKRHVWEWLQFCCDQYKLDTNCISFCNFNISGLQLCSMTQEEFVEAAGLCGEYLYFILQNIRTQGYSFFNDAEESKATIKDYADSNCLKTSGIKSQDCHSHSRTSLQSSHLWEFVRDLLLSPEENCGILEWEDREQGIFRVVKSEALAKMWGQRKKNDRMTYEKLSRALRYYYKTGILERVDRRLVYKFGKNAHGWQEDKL
# In short: as §1
# ETV3 = molecular target: T12, ETV3 (Homo sapiens, UniProt P41162-2 1-143); conditions: protein: recombinant; tags: N-terminal GST; dsDNA, one strand shown
# T12 sequence: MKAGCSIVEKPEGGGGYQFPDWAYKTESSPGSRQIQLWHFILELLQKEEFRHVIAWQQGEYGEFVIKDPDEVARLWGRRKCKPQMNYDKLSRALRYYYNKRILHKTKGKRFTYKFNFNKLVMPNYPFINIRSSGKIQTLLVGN
# In short: as §1
# ETV6 = ETV6 (Homo sapiens, UniProt P41212 1-452); conditions: protein: recombinant; tags: N-terminal GST; dsDNA, one strand shown
# In short: as §1
# Sequence of HSF1 (Q00613 whole entry): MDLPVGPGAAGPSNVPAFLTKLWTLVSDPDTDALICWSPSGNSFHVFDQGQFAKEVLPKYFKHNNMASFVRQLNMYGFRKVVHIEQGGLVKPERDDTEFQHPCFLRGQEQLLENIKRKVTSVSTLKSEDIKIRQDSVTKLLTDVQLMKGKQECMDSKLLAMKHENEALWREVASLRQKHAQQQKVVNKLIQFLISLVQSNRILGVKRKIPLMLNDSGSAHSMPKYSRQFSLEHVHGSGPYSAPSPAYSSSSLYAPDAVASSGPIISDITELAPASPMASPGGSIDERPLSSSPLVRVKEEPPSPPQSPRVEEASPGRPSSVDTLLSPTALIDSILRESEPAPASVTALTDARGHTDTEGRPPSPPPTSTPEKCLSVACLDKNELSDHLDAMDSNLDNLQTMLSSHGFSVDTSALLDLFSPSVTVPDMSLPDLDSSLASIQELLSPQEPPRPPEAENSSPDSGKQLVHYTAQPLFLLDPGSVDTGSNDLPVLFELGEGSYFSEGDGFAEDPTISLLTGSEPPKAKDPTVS
# Sequence of CRX (O43186 whole entry): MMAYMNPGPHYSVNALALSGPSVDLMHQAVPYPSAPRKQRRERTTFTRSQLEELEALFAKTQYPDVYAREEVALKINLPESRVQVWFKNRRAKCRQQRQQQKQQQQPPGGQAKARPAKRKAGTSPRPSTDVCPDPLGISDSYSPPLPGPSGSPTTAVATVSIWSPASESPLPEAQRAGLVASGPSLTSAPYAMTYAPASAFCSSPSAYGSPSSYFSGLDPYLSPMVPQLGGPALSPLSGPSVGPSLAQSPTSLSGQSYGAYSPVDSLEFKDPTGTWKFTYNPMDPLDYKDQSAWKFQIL
# Sequence of ETV1 (P50549 whole entry): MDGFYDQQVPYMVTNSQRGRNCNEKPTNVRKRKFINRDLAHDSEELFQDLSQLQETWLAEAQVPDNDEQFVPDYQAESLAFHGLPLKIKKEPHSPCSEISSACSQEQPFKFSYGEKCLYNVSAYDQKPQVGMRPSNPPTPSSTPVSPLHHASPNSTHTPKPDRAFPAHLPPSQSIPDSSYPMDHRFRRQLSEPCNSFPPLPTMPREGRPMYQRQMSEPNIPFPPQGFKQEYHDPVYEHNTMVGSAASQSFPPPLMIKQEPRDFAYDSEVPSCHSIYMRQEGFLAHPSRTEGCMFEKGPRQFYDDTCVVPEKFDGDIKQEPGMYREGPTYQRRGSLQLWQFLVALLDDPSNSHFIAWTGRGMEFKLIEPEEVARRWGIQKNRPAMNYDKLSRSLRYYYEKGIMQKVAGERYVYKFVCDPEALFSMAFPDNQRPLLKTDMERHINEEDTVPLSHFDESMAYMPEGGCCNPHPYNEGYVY
# Sequence of ELF4 (Q99607 whole entry): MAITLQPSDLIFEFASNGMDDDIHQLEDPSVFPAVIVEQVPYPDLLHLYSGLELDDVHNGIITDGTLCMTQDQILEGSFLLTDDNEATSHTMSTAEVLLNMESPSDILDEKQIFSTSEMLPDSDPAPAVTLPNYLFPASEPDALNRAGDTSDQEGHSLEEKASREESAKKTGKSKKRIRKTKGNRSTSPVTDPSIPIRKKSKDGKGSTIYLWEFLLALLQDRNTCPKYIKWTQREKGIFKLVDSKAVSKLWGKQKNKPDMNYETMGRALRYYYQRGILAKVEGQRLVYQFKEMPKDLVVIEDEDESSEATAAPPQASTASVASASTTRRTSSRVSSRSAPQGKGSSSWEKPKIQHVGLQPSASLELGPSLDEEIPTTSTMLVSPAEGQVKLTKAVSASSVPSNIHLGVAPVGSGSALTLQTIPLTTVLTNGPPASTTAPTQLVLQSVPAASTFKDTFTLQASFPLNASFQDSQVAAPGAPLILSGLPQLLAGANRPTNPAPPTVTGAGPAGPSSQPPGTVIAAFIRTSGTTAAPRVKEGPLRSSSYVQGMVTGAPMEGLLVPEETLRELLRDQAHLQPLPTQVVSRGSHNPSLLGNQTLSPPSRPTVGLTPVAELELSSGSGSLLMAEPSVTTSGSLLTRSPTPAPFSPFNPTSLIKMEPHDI
# Sequence of ETV6 (P41212 whole entry): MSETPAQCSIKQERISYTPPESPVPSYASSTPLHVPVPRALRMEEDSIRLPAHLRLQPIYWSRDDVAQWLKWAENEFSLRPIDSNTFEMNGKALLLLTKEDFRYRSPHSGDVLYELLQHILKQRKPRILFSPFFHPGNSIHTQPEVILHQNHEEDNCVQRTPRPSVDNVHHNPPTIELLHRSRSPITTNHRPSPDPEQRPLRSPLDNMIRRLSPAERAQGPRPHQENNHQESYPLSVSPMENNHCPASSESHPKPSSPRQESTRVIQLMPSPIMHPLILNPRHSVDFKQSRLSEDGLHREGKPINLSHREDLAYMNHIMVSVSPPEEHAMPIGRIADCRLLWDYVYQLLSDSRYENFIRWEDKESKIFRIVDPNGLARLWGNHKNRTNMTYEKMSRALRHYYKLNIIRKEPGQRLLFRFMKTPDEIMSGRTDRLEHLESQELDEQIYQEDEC
# Sequence of ETV5 (P41161 whole entry): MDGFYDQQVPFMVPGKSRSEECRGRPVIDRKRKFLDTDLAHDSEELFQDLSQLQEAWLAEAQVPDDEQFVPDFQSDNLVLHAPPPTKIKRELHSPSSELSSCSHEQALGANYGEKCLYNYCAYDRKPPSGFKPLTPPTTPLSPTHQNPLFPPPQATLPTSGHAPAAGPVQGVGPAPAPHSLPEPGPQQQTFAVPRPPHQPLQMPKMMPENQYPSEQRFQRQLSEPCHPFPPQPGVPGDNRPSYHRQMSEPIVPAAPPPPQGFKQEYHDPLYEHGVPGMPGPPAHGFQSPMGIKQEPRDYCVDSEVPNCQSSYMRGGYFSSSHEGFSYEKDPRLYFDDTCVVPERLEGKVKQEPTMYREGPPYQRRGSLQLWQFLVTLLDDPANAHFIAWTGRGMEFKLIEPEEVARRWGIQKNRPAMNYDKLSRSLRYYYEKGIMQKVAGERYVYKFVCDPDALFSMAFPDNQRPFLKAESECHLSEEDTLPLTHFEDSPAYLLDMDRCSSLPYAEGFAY
sequence,measurement,setting,value
TTCCCG,binding signal,FEV,"1.85 fold enrichment (6-mer frequency, TF over GST control)"
same,binding signal,ETV5,"2.08 fold enrichment (6-mer frequency, TF over GST control)"
same,binding signal,HSF1,"2.46 fold enrichment (6-mer frequency, TF over GST control)"
same,binding signal,SPIC,"1.91 fold enrichment (6-mer frequency, TF over GST control)"
same,binding signal,ELF4,"1.73 fold enrichment (6-mer frequency, TF over GST control)"
same,binding signal,ELK4,"1.69 fold enrichment (6-mer frequency, TF over GST control)"
same,binding signal,ETV2,"1.87 fold enrichment (6-mer frequency, TF over GST control)"
same,binding signal,ELF3,"1.64 fold enrichment (6-mer frequency, TF over GST control)"
same,binding signal,CRX,"1.7 fold enrichment (6-mer frequency, TF over GST control)"
same,binding signal,ETV1,"1.88 fold enrichment (6-mer frequency, TF over GST control)"
same,binding signal,ERF,"1.75 fold enrichment (6-mer frequency, TF over GST control)"
same,binding signal,ETV3L,"1.9 fold enrichment (6-mer frequency, TF over GST control)"
same,binding signal,ETS2,"1.97 fold enrichment (6-mer frequency, TF over GST control)"
same,binding signal,SPDEF,"2.05 fold enrichment (6-mer frequency, TF over GST control)"
same,binding signal,ETV7,"1.88 fold enrichment (6-mer frequency, TF over GST control)"
same,binding signal,ELF5,"2.91 fold enrichment (6-mer frequency, TF over GST control)"
same,binding signal,ETV3,"1.92 fold enrichment (6-mer frequency, TF over GST control)"
same,binding signal,ETV6,"2.15 fold enrichment (6-mer frequency, TF over GST control)"
